Inconclusive results are not listed. The source made the active and inactive calls.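 The calls were made as follows, unless noted: active = viability at or below 30% in both replicate assays; inconclusive = viability at or below 30% in just one of the two assays; inactive = the rest.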
Assays:
[1] = Her2 expression decrease, cell viability multiplex – SKBR3 breast tumor cells, AlphaScreen, ATP viability, primary screen (AID 461;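 active = Her2 level under about 52% in both replicate screens, with viability over 70% of control, limit read from the data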;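 as to Her2 level: lower value means less Her2 protein in the cells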;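 as to viability: percent of carrier control wells set as 100% viability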); conditions: SKBR3 Her2 protein level, 18-24 h, measured here: SKBR3 viability, ATP luminescence, at 10 µM
[2] = biological target: Receptor tyrosine-protein kinase erbB-2 (Homo sapiens) (UniProt P04626); experiment: as above; conditions: 18-24 h, at 10 µM, stronger effect = lower value
[3] = reduced viability of SK-BR-3 breast cancer cells – cell-based, 24 h, human, pilot screen (AID 572;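 active = viability at or below 10% of carrier control in both of two separate runs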;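 also: compound exposure lasted between 18 and 24 h rather than exactly 24 h; 100% = carrier-treated control wells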); conditions: SK-BR-3 viability, CellTiter-Glo luminescence, at 10 µM, stronger effect = lower value
[4] = HUVEC growth inhibition – cell-based, human, primary screen (AID 575); conditions: HUVEC proliferation, CellTiter-Glo luminescence, 72 h; at 10 µM; stronger effect = lower value;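 also: 100% = median of untreated cell wells with 0.1% DMSO on each plate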
[5] = H69AR cell proliferation blockers – human, duplicate replicates, primary screen (AID 580;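 active = viability at or under a set limit in both replicates, limit being median viability minus 3 SD, cut at about 48% in these data, passing the limit was not always enough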;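 also: 100% = mean luminescence of untreated wells and 0% = no signal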); conditions: H69AR lung tumor cells viability, ATP luminescence, 72 h; at 10 µM; stronger effect = lower value
[6] = MRP1 drug-resistance reversers in H69AR cells – cell-based, doxorubicin co-treatment, pilot screen (AID 601;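 active = viability loss from added drug above about 55%, and viability with drug at most 40%, in both replicates, limit read from the data, passing the limit was not always enough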); conditions: CellTiter-Glo, 72 h, at 10 µM; for differential viability (reversal): stronger effect = higher value
[7] = yeast transport mutant growth inhibition pilot in 384-well plates, post-Golgi transport modulator project (AID 636; in the data active = inhibition above about 31%); conditions: absorbance 615 nm, about 18 h, stronger effect = higher value
[8] = growth suppression of yeast trafficking mutant, preliminary HTS, modulators of trafficking downstream of Golgi apparatus project, 1536-format plate, OD 615 nm (AID 637; in the data active = inhibition above about 30%); conditions: yeast transport mutant growth, absorbance 615 nm, 18 h; stronger effect = higher value
[9] = S. cerevisiae growth inhibition in permissive medium (OD615), pilot counter-assay for S. cerevisiae lifespan shortening project, permissive growth control (AID 705;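 active = growth inhibition above 25% in both replicates, a cutoff set 3 SD above the mean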); conditions: OD615, 24 h, at 10 µM, stronger effect = higher value
[10] = S. cerevisiae growth inhibition in restrictive medium, OD615, pilot screen, restrictive growth control, yeast lifespan reduction project (AID 706;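 active = growth inhibition above a set limit, 3 SD over mean compound inhibition, in both replicates, cut at about 43% in these data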;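 also: modified DeaD lifespan yeast strain shifted to restrictive glucose medium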); conditions: OD615, 48 h, at 10 µM, stronger effect = higher value
[11] = doxorubicin toxicity protection in MRP-1 cells – H69AR cells, CellTiter-Glo, duplicate, MRP-1 activator project, pilot screen (AID 807;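 active = viability increase at or above a cutoff of the median across tested compounds plus 3 SD, cut at about 8.5% in these data, passing the limit was not always enough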;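 also: compound pretreatment 18-22 h then 72 h combined with doxorubicin; 0% = doxorubicin alone and 100% = vehicle without doxorubicin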); conditions: H69AR viability with doxorubicin, CellTiter-Glo luminescence; at 10 µM; stronger effect = higher value
[12] = viability of HCT116 without oncogenic beta-catenin – human colon tumor cells, pilot screen (AID 823;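 active = cell viability at or below a set limit in both duplicate runs, the limit being the all-compound median minus 4 SD, cut at about 23% in these data, passing the limit was not always enough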;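 also: 0% = wells killed by 20 µM Hyamine and 100% = untreated DMSO cell wells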); conditions: HCT116 beta-catenin knockout viability, CellTiter-Glo, 60 h; at 10 µM; stronger effect = lower value
[13] = viability of PTEN-null HCT116 cells – cell-based, HCT116 clonal line, CellTiter-Glo, pilot screen (AID 824;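 active = viability at or below 27.92% in each of two runs, the all-compound median minus 4 SD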;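 also: 0% = 20 µM Hyamine control and 100% = vehicle cell control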); conditions: HCT116 PTEN-deleted viability, 60 h, at 10 µM, stronger effect = lower value
[14] = RAM pathway blockade in budding yeast – dse1pr::URA3 reporter, 5-FOA selection, pilot screen (AID 869;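 active = inhibition over a set limit, the all-compound mean plus 3 SD, in both replicate runs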;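 also: 0% = DMSO wells with no growth and 100% = 10 µM 1-NA-PP1 with full growth; RAM network block rescues cells from 5-FOA so hits raise OD615 growth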); conditions: S. cerevisiae dse1pr::URA3 5-FOA growth, OD615, 2 d; at 10 µM; stronger effect = higher value; strain carries analog-sensitive mutant Cbk1 kinase
[15] = H69AR cells + 2 uM doxorubicin, measured here: viability with 2 uM doxorubicin, stronger effect = lower value
[16] = H69AR cells, compound alone cytotoxicity

Chain of Receptor tyrosine-protein kinase erbB-2 (Homo sapiens) (P04626 whole entry, looked up): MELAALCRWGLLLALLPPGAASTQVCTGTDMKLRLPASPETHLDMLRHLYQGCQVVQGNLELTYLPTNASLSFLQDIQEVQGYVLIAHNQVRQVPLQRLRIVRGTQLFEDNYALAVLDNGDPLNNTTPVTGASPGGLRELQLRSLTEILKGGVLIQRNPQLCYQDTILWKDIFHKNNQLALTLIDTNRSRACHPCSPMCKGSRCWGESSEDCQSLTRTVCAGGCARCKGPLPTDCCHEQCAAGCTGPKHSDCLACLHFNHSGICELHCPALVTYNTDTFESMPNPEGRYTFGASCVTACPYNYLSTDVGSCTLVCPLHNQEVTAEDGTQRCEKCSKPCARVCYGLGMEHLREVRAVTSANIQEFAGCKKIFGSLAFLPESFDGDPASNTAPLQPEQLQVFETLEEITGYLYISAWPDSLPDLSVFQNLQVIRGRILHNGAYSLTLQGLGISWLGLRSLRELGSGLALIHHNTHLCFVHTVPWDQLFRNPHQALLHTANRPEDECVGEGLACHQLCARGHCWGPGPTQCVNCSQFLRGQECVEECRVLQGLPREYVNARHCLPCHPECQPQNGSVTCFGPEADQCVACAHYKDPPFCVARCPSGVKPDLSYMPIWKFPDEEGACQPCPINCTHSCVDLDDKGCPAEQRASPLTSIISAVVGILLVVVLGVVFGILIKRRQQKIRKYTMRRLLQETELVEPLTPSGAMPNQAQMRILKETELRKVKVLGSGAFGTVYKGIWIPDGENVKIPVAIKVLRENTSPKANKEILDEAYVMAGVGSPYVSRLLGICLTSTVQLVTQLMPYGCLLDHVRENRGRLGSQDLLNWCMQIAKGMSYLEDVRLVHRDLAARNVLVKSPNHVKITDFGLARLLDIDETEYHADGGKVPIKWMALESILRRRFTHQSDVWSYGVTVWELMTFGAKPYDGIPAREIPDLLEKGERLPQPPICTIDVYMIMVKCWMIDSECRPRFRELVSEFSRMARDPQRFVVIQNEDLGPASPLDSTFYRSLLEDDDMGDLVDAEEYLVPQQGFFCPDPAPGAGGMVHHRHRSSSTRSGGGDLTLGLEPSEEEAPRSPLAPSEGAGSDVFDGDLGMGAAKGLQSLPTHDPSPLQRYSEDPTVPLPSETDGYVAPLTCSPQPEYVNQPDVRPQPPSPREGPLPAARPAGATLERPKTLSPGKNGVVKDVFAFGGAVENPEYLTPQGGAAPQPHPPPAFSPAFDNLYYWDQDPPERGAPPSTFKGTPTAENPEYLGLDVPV

Compound	viability [1]	Her2 level [2]	viability [3]	viability [4]	viability [5]	differential viability (reversal) ([6]; H69AR cells + 2 uM doxorubicin)	viability [6, 15]	viability [6, 16]	inhibition [7]	inhibition [8]	growth inhibition [9]	growth inhibition [10]	viability increase [11]	viability [12]	viability [13]	inhibition [14]
CCN(c1ccc2c(c1)OCO2)S(=O)(=O)c1cc(Br)cc2c1N(C(=O)C1CC1)CC2	131%	92.5% (inactive)	131% (inactive)	89.6% (inactive)	73.9% (inactive)	11.9% (inactive)	62%	73.9%	-10% (inactive)	3.17% (inactive)	-12.3% (inactive)	-14.7% (inactive)	-3.72% (inactive)	72.4% (inactive)	72% (inactive)	3.91% (inactive)
Cn1c(=N)c(S(=O)(=O)c2ccccc2)cc2c(=O)n3ccccc3nc21	83.5%	108% (inactive)	83.5% (inactive)	83% (inactive)	75% (inactive)	–	–	–	3.87% (inactive)	31.8% (active)	–	–	–	–	–	–
O=C(COc1ccccc1)N1CCN(c2ncnc3c2cnn3-c2ccccc2)CC1	97%	77% (inactive)	97% (inactive)	58.6% (inactive)	74.8% (inactive)	–	–	–	-8.77% (inactive)	-3.65% (inactive)	–	–	–	–	–	–
Cc1ccc(CCNC(=O)C2CCCN2S(=O)(=O)c2ccc3c(c2)CCC(=O)N3)cc1 (stereo not drawn)	87.5%	93.5% (inactive)	87.5% (inactive)	91.8% (inactive)	101% (inactive)	4.97% (inactive)	96.2%	101%	-1.33% (inactive)	11.2% (inactive)	-8.07% (inactive)	-8.79% (inactive)	3.43% (inactive)	101% (inactive)	98.8% (inactive)	2% (inactive)
CC[C@]1(O)C[C@@H]2CN(CCc3c([nH]c4ccccc34)[C@@](C(=O)OC)(c3cc4c(cc3OC)N(C)[C@H]3[C@@](O)(C(=O)OC)[C@H](OC(C)=O)[C@]5(CC)C=CCN6CC[C@]43[C@@H]65)C2)C1	108%	78.5% (inactive)	108% (inactive)	10.5% (active)	–	-38.2% (inactive)	55.7%	17.5%	–	–	–	–	–	–	–	–
Cn1c(=O)n(Cc2ccccc2)c(=O)c2c1nc(NCC1CCCO1)n2Cc1ccccc1 (stereo not drawn)	81.5%	103% (inactive)	81.5% (inactive)	74.4% (inactive)	73.3% (inactive)	–	–	–	0.79% (inactive)	-0.18% (inactive)	–	–	–	–	–	–
CC[C@H]1OC(=O)C[C@@H](O)[C@H](C)[C@@H](O[C@@H]2O[C@H](C)C[C@H](N(C)C)[C@H]2O)[C@@H](CC=O)C[C@@H](C)C(=O)C=C[C@]2(C)O[C@H]2[C@@H]1C	162%	19.5% (active)	162% (inactive)	53.5% (inactive)	–	-6.67% (inactive)	45.8%	39.1%	–	–	–	–	–	–	–	–
CCOC(=O)c1sc(NC(=O)c2c(C)nn(Cc3ccccc3)c2C)cc1C	82.5%	90.5% (inactive)	82.5% (inactive)	44.6% (inactive)	–	-8.76% (inactive)	46.8%	38.1%	-10% (inactive)	-4.92% (inactive)	–	–	–	–	–	–
O=C(COC(=O)c1cnccn1)c1ccc(OC(=O)c2ccccc2)cc1	104%	100% (inactive)	104% (inactive)	87.8% (inactive)	96.2% (inactive)	-2.16% (inactive)	98.3%	96.2%	-1.67% (inactive)	5.67% (inactive)	-19.2% (inactive)	-15.1% (inactive)	-0.85% (inactive)	93.3% (inactive)	95.2% (inactive)	2.84% (inactive)
N#Cc1c(NC(=O)COC(=O)C2CC3C=CC2C3)oc(-c2ccccc2)c1-c1ccccc1 (stereo not drawn)	106%	80% (inactive)	106% (inactive)	78.1% (inactive)	44.6% (active)	-23.4% (inactive)	68.1%	44.6%	-0.26% (inactive)	-0.36% (inactive)	-17.5% (inactive)	-14.6% (inactive)	-5.47% (inactive)	92.3% (inactive)	–	3.41% (inactive)
Fc1ccc(C2C3=C(Nc4ncnn42)c2ccccc2OC3c2ccncc2)cc1 (stereo not drawn)	85.5%	85.5% (inactive)	85.5% (inactive)	86.7% (inactive)	78.8% (inactive)	–	–	–	-2.11% (inactive)	-3.71% (inactive)	–	–	–	–	–	–
CCCNC(=O)c1c(N)n(-c2cc(OC)cc(OC)c2)c2nc3ccccc3nc12	89%	73.5% (inactive)	89% (inactive)	38.6% (inactive)	–	-9.04% (inactive)	66.7%	57.6%	-3.87% (inactive)	2.3% (inactive)	–	–	–	–	–	–
CN1CCc2c(sc3c2c(=O)n(-c2ccccc2)c2nnc(SCc4ccc(F)cc4)n32)C1	82%	94.5% (inactive)	82% (inactive)	109% (inactive)	102% (inactive)	–	–	–	-1.95% (inactive)	0.79% (inactive)	–	–	–	–	–	–
COc1ccc(N2C(=O)CC(N3CCCC4CCCCC43)C2=O)cc1 (stereo not drawn)	102%	125% (inactive)	102% (inactive)	109% (inactive)	90.8% (inactive)	9.28% (inactive)	81.5%	90.8%	-4.03% (inactive)	-6.83% (inactive)	-3.32% (inactive)	3.25% (inactive)	-0.71% (inactive)	98.3% (inactive)	101% (inactive)	0.71% (inactive)
O=c1[nH]c(=O)n([C@H]2C[C@H](O)[C@@H](CO)O2)cc1F	89%	74% (inactive)	89% (inactive)	51.3% (inactive)	–	-40.6% (inactive)	57%	16.4%	–	–	–	–	–	–	–	–

— PubChem BioAssay
